Reference: PubChem BioAssay

target: Epidermal growth factor receptor (Homo sapiens) (UniProt P00533); experiment: compounds binding epidermal growth factor receptor – biochemical, small-molecule microarray, 635 nm fluorescence, primary screen (AID 1104); conditions: EGFR binding, higher = more signal;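 note: score merges 667 nm emission intensity with spot signal to noise over triplicate slides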
Sequence (P00533 whole entry, looked up): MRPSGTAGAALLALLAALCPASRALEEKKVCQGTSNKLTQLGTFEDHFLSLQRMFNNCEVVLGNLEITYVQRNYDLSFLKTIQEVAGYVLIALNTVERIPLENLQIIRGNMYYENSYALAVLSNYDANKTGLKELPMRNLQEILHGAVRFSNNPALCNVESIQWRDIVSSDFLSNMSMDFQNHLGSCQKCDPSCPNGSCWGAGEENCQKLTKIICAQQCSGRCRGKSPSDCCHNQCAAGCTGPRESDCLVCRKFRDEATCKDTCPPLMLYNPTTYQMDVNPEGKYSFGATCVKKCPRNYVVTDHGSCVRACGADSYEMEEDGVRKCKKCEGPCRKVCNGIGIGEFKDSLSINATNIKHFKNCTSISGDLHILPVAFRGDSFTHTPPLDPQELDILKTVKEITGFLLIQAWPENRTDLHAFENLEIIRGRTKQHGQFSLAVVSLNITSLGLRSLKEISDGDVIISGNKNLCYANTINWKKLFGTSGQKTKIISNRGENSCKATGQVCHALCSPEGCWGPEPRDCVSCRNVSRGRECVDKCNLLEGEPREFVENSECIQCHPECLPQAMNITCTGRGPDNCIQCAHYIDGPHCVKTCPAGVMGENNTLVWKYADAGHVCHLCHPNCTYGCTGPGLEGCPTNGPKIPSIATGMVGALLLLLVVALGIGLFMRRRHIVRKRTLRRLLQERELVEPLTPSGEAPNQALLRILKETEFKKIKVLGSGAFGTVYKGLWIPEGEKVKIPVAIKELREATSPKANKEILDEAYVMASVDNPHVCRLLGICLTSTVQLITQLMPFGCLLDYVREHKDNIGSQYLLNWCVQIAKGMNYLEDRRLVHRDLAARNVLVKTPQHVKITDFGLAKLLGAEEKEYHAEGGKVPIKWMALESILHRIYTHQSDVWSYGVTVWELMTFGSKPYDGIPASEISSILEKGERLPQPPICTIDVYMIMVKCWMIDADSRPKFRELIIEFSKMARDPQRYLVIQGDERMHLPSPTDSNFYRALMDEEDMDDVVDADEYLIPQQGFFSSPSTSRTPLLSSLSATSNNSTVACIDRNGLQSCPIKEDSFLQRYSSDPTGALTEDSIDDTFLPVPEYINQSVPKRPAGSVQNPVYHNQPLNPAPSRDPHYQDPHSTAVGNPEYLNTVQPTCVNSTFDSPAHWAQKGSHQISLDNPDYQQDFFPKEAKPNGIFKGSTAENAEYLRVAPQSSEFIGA

| Compound | composite z-score |
| --- | --- |
| CCOC(=O)[C@H](Cc1ccccc1)NC(=O)CCC1CC(OC(=O)NCc2ccc3c(c2)OCO3)CC2(CCCC(COC(=O)NCc3cccc(C(F)(F)F)c3)O2)O1 (stereo partly specified) | 0.314 |
| CC(=O)OC[C@H]1O[C@@H](ON=C[C@@H](C)[C@H](OCc2ccccc2)C(C)C)[C@H](OC(C)=O)[C@@H](OC(C)=O)[C@@H]1OC(C)=O | 0.338 |
| O=C1[C@H]2[C@H]3[C@H](O)[C@H](O)CC(=NOCc4ccccc4)[C@H]3CC[C@H]2C(=O)N1C[C@@H]1CCCO1 | 0.582 |
| CO[C@@H]1COC(=O)[C@@H]2CCCN2C(=O)[C@@H](C)COC(=O)[C@H](COCc2ccccc2)NC(=O)CC=C[C@H]1C | 0.239 |
| C=C(/C(=C/C[C@H](OC(C)=O)c1ccc(OCCO)cc1)c1cnc2ccccc2c1)C(C)C | 0.333 |
| COC(=O)CC=C[C@@H](C)[C@H](OC)c1ccccc1Br | 0.181 |
| COc1ccccc1CN1C(=O)c2ccccc2[C@@H](C(=O)NCC(F)(F)F)[C@@H]1c1ccc(CO)cc1 | 0.0304 |
| O=C1[C@H]2[C@H]3[C@H](O)[C@H](O)CC(=NO[C@@H]4O[C@H](CO)[C@@H](O)[C@H](O)[C@H]4O)[C@H]3CC[C@H]2C(=O)N1C1CCCCC1 | -0.0158 |
| CC(C)=CCCC(C)=CCON=C1C[C@@H](O)[C@@H](O)[C@@H]2[C@@H]3C(=O)N(C[C@@H]4CCCO4)C(=O)[C@@H]3CC[C@@H]12 | 1.15 |
| C=CC[C@@H]1C=C[C@H](ON=C2c3cc(OC)ccc3O[C@H](c3cccc(OC)c3)[C@H]2O)[C@@H](CO)O1 | 0.379 |
| CCc1cc2c(nc1CC)CCN(CCC(C)=NOC[C@@H](O)COCc1ccco1)C2 | 1.78 |
| CCN1C(=O)[C@H]2[C@H]3[C@H](O)[C@H](O)CC(=NOC(C)CN4CCCCc5nc(C)c(C)cc54)[C@@H]3CC[C@H]2C1=O (stereo partly specified) | 0.78 |
| COCCOC(=O)N1C(=O)[C@@]2(c3cc(C#CC4(O)CCCCCC4)ccc31)[C@H](c1ccc(OCCO)cc1)N1[C@H](c3ccccc3)[C@H](c3ccccc3)OC(=O)[C@H]1[C@@H]2C(=O)NC[C@H](O)c1ccccc1 | 0.258 |
| CC1CC/C=C\[C@H]2OC34C=CCN(C(C)C)C(=O)[C@H]3N(CCCO)C(=O)[C@@H]4C2C(=O)O1 (stereo partly specified) | -1.74 |
| CCCNC(=O)OC[C@H]1O[C@H](CCON=CC[C@@H]2C=C[C@H](OC(C)=O)[C@@H](COC(C)=O)O2)C=C[C@@H]1Oc1ccc(OC)cc1 | 0.492 |
| Cc1ccc(S[C@]2(C(=O)O)CC(=O)N(Cc3ccccc3)[C@@H]2c2ccc(CO)cc2I)cc1 | -0.814 |
| CC(=O)C[C@H](O)[C@@H](NC(=O)OC(C)(C)C)C(C)C | -0.397 |
| COC(=O)C1=CCC(c2cccc(Cl)c2)O1 (stereo unspecified) | -0.412 |

| Compound | composite z-score |
| --- | --- |
| COCCCNC(=O)[C@@]1(CCS(=O)(=O)c2ccccc2)N=C(c2ccc(OCCCO)cc2)O[C@H]1c1ccccc1 | -0.11 |
| O=C(NN=C1C[C@@H](O)[C@@H](O)[C@@H]2[C@@H]3C(=O)N(c4cccc(Oc5ccccc5)c4)C(=O)[C@@H]3CC[C@@H]12)OCc1ccccc1 | 0.152 |
| CCOC(=O)NN=C1C[C@@H](O)[C@@H](O)[C@@H]2[C@@H]3C(=O)N(C[C@@H]4CCCO4)C(=O)[C@@H]3CC[C@@H]12 | 0.364 |
| COC(=O)c1c(CC[C@@H](CO)NC(=O)N[C@H](Cc2ccccc2)Cn2cc(-c3ccccc3N)nn2)oc(C(C)=O)c1C(=O)OC | -0.165 |
| CC(CCN1CCc2nc(-c3ccccc3)c(-c3ccccc3)cc2C1)=NOC(C)CN1CCCCc2nc(C)c(C)cc21 (stereo unspecified) | 0.964 |
| CCCNC(=O)[C@@H]1c2ccccc2C(=O)N(Cc2ccccc2Cl)[C@H]1c1ccc(CO)cc1 | 0.192 |
| COc1ccc(O[C@H]2C=C[C@@H](c3ccccc3)O[C@@H]2COC(=O)CCC(C)=NOCC[C@@H]2C=C[C@H](OC(C)=O)[C@@H](COC(C)=O)O2)cc1 | 0.275 |
| CC(C)OC(=O)C=C1C[C@@H](c2ccc(C#N)cc2)O[C@@H](c2ccc(C#N)cc2)O1 | 0.87 |
| CCCC=C(CCC)[C@@H](NC(=O)c1ccc(-c2ccccc2)cc1)c1ccc(C(=O)OC)cc1 | -0.237 |
| CCCC[C@@H](O)C1=C(C)C[C@H]2C(=O)N(Cc3ccccc3)C(=O)[C@H]2[C@H]1CO | 0.464 |
| COCCNC(=O)OCC1CCCC2(CC(OC(=O)NCCc3ccc(F)cc3)CC(CCC(=O)N[C@@H](C)C(=O)OC)O2)O1 (stereo partly specified) | 0.601 |
| C[N+](C)(C)CCCCCCNC(=O)[C@@H]1C[C@@H]2C(=O)N3CCC[C@H]3C(=O)N2[C@@H]1c1cccc(OCCO)c1 | 0.36 |
| CC(C)C[C@@H]1NC(=O)[C@H]2C[C@@H](C(=O)O)[C@@H](c3ccc(O)cc3)N2C1=O | -0.284 |
| O=C1O[C@@H](c2ccccc2)[C@@H](c2ccccc2)N2[C@@H](c3ccccc3OCCO)[C@]3(C(=O)Nc4ccc(C#CCCO)cc43)[C@@H](C(=O)O)[C@H]12 | -0.0589 |
| CO[C@H]1COC(=O)[C@H](C)COC(=O)CC=C[C@@H](C)[C@H](OC)COC(=O)CC=C[C@@H]1C | 1.47 |
| C=CCC(OC(C)=O)[C@@H]1[C@@H](N(Cc2cc3ccccc3o2)C(=O)Cc2ccc(F)cc2)c2cc(OCCCO)ccc2N1C(=O)Cc1ccc(OC)cc1 (stereo partly specified) | -0.239 |
| CO[C@@H]1COC(=O)[C@H](C)NC(=O)[C@@H](C)COC(=O)CCC[C@H]1C | 0.429 |
| CC(C)(C)OC(=O)CC[C@]1(C(N)=O)COC(c2ccc(OCCCO)cc2)=N1 | -0.395 |
